Measured values reported in PubChem BioAssay (NCATS).
Records with an inconclusive call do not appear. Active and inactive are the calls of the source. Unless noted, the call rests on the fitted dose curve.

Tests used:
[1] = qHTS for Inhibitors of the Functional Ribonucleoprotein Complex (vRNP) of Lassa (LASV) Arenavirus: LASV Primary Screen - GLuc reporter signal (AID 1347082; calls by dose curve; tested in HEK293 reporter line; further: nearly all actives have a fitted effect of over 60% in size)
[2] = qHTS for Inhibitors of the Functional Ribonucleoprotein Complex (vRNP) of Lassa (LASV) Arenavirus: Viability assay - alamar blue signal for LASV Primary Screen (AID 1347083; calls by dose curve; tested in HEK293 reporter line; further: nearly all actives have a fitted effect of over 80% in size)
[3] = qHTS for Inhibitors of the Functional Ribonucleoprotein Complex (vRNP) of Lymphocytic Choriomeningitis Arenaviruses (LCMV): Viability assay - alamar blue signal for LCMV Primary Screen (AID 1347085; calls by dose curve; tested in HEK293 reporter line; further: nearly all actives have a fitted effect of over 80% in size)
[4] = target: Nucleoprotein (Lymphocytic choriomeningitis virus (strain Armstrong)) (UniProt P09992); experiment: qHTS for Inhibitors of the Functional Ribonucleoprotein Complex (vRNP) of Lymphocytic Choriomeningitis Arenaviruses (LCMV): LCMV Primary Screen - GLuc reporter signal (AID 1347086); further: nearly all actives have a fitted effect of over 70% in size

Measured: Potency
Further: series mostly up to about 57 µM.

Nucleoprotein (Lymphocytic choriomeningitis virus (strain Armstrong)), sequence (P09992 whole entry, looked up): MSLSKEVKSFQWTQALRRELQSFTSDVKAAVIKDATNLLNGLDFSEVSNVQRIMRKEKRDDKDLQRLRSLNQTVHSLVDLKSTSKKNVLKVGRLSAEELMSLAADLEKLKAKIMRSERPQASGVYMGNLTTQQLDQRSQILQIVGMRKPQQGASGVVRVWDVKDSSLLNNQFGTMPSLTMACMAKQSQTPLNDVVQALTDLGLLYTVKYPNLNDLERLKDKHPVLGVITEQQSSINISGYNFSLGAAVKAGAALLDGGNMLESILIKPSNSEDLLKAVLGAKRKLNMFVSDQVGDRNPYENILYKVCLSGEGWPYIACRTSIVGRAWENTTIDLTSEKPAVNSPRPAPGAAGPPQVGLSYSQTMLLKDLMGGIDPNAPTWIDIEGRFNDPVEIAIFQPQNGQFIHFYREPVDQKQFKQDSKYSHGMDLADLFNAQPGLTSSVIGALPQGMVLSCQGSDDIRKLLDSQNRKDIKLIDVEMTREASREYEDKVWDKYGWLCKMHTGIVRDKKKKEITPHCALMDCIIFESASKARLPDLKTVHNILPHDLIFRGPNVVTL

CN1C(=O)C(Cc2c[nH]c3ccccc23)NC1=S (stereo not given)
inactive: all assays above

CCOc1cc(NC(C)=O)ccc1C(=O)OC
inactive: all assays above

O=C(O)CC(O)C(=O)O (stereo not given)
inactive: all assays above

CC[N+](C)(CC)CCOC(=O)C(O)(c1ccccc1)C1CCCCC1 (stereo not given)
inactive: all assays above

CCCCCCCc1ccc(CCc2cccc(O)c2C(=O)O)cc1
inactive: all assays above
